Experimental data from PubChem BioAssay.
Calls of active or inactive are those of the source. Unless noted, no rule for the calls is given here.

Legend:
[1] = test system: XIP peptide (Xip251-270) binding; experiment: small-molecule binders of XIP peptide, primary screen, biochemical, small-molecule microarray, fluorescence 635/667 nm, 0.1 µg/mL protein (AID 1182); conditions: fluorescent protein binding, 635 nm, higher = more signal, called active from +8 up or from −8 down
XIP peptide (Xip251-270) = experiment: small-molecule binders of XIP peptide, primary screen, biochemical, small-molecule microarray, fluorescence 635/667 nm, 0.5 µg/mL protein (AID 1183); conditions: small-molecule microarray binding, fluorescence 635 nm; higher = more signal
[2] = Plasmodium falciparum growth inhibition, primary screen, strain 3D7, DAPI fluorescence, 100 nL (AID 1184);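 also: parasites grown inside human red blood cells in medium with human serum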; conditions: P. falciparum 3D7 growth, 3 d, higher = more signal
[3] = molecular target: Homeobox protein Hox-A13 (Mus musculus) (UniProt Q62424); experiment: inhibitors of HoxA13-DNA binding, primary screen, biochemical, fluorescence polarization, labeled oligonucleotide (AID 1185); conditions: 15 min, higher = more signal, called active from +8 up or from −8 down
[4] = inhibitors of hydroxyurea-induced Chk1 phosphorylation, primary screen, imaging, HeLa, phospho-Chk1 antibody, percent positive cells (AID 1186); conditions: hydroxyurea-induced phospho-Chk1 immunofluorescence imaging, higher = more signal
[5] = inhibitors of hydroxyurea-induced Chk1 phosphorylation, primary screen, imaging, HeLa, phospho-Chk1 nuclear intensity (AID 1187); conditions: hydroxyurea-induced phospho-Chk1 immunofluorescence imaging, higher = more signal

Sequence of Homeobox protein Hox-A13 (Mus musculus) (Q62424 whole entry, looked up): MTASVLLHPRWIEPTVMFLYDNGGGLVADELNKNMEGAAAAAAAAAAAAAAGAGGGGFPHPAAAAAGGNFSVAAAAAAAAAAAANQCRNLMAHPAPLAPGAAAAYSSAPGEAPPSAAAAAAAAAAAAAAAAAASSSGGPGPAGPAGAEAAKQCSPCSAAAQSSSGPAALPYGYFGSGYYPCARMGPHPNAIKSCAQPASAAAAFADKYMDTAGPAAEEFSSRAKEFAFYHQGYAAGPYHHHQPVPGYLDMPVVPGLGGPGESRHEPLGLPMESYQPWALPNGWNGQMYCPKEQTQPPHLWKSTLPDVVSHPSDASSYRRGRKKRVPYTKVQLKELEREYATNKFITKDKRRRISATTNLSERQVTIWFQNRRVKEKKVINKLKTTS

Row | Compound | composite z-score [1] | composite z-score (XIP peptide (Xip251-270)) | z-score [2] | z-score [3] | z-score [4] | z-score [5]
1 | [N-]=[N+]=NCc1ccccc1C[C@@]1(C(=O)N2CCCCC2)N=C(c2ccc(OCCCO)cc2)O[C@@H]1c1ccccc1CN=[N+]=[N-] | 0.0378 (inactive) | -0.0651 | -2.55 | 0.301 (inactive) | -0.382 (inactive) | -0.903 (inactive)
2 | CN1C(=O)C2C(C1=O)C1C=C(CCCO)C2C(C2CC2)N1Cc1cc2c(cc1Br)OCO2 (centres undefined) | 1.34 (inactive) | 0.891 | -1.2 | -7.89 (inactive) | 0.498 (inactive) | 0.27 (inactive)
3 | C=C[C@@H](OC)[C@H](OC(=O)Nc1ccc(SC)cc1)c1ccc(OCCO)cc1 | -0.302 (inactive) | 0.709 | 0.0419 | -5.58 (inactive) | -0.0838 (inactive) | 0.168 (inactive)
4 | C[C@@]12COC[C@]13C=C(Br)[C@H](C2)[C@@]1(CO1)C3=O | 0.0387 (inactive) | -0.192 | 1.88 | -0.703 (inactive) | -0.0927 (inactive) | 0.12 (inactive)
5 | CCCC=C(CCC)[C@@H](NS(=O)(=O)c1cccc2cccnc12)c1ccc(-c2ccccc2)cc1 | -0.356 (inactive) | 0.604 | -0.831 | -0.807 (inactive) | 0.483 (inactive) | 0.309 (inactive)
6 | CC(C)C(=C=CC[C@@H](O)c1cccc(OCCO)c1)C[C@@H](O)c1ccccn1 | -0.0008 (inactive) | 0.29 | -0.0244 | -5.17 (inactive) | -0.122 (inactive) | 0.156 (inactive)
7 | [N-]=[N+]=NCc1ccccc1[C@@H]1OC(c2ccc(OCCCO)cc2)=N[C@]1(Cc1ccccc1N=[N+]=[N-])C(=O)N1CCCCC1 | 0.111 (inactive) | 0.724 | -2.16 | -1.44 (inactive) | -0.234 (inactive) | -0.0332 (inactive)
8 | C=CCC(OC(C)=O)[C@@H]1[C@@H](N(Cc2cccc3ccccc23)C(=O)c2cccc3ccccc23)c2cc(OCCCO)ccc2N1C(=O)c1ccc2ccccc2c1 (some centres undefined) | 0.25 (inactive) | 0.012 | -2.41 | -1.18 (inactive) | -0.534 (inactive) | -0.158 (inactive)
9 | O=c1cccc(-c2ccco2)o1 | -0.103 (inactive) | 0.337 | 2.05 | -1.92 (inactive) | 0.0593 (inactive) | -0.106 (inactive)
10 | Cc1ccc(S[C@]2(C(=O)NC(C)C)CC(=O)N(C(C)C)[C@@H]2c2ccc(CO)cc2I)cc1 | 0.317 (inactive) | 0.101 | -2.02 | -2.58 (inactive) | 0.0841 (inactive) | 0.925 (inactive)
11 | COCCOC(=O)N1C(=O)[C@@]2(c3ccccc31)[C@H](c1ccccc1OCCO)N1[C@H](c3ccccc3)[C@H](c3ccccc3)OC(=O)[C@H]1[C@@H]2C(N)=O | 2.37 (inactive) | 0.784 | -0.946 | -4.81 (inactive) | 0.0327 (inactive) | 0.12 (inactive)
12 | O=C1C[C@@](C(=O)NCC(F)(F)F)(c2ccc([N+](=O)[O-])cc2)[C@@H](c2ccc(CO)cc2)N1CC12CC3CC(CC(C3)C1)C2 | 1.13 (inactive) | 0.709 | -1.43 | -4.42 (inactive) | -0.123 (inactive) | -0.661 (inactive)
13 | C=C(CCCC)C(=O)CC[C@H](OC(C)=O)c1ccc(OCCO)cc1 | 0.783 (inactive) | 0.227 | -3.07 | -6.07 (inactive) | -0.427 (inactive) | -0.523 (inactive)
14 | CC1(C)C(=O)C(c2ccccc2)=C2CN3C(=O)N(CCc4ccccc4)C(=O)C3(Cc3ccc(F)cc3)C=C21 (centres undefined) | 0.2 (inactive) | 0.328 | -1.81 | -1.99 (inactive) | 0.478 (inactive) | -0.173 (inactive)
15 | C=C(COC)/C(=C/C[C@@H](OC(=O)c1ccncc1)c1ccccc1OCCO)c1cc(C(=O)OC)ccc1OC | -0.115 (inactive) | -0.728 | -2.97 | -4.02 (inactive) | 0.386 (inactive) | 0.77 (inactive)
16 | NC(=O)[C@H]1[C@@H]2C(=O)O[C@@H](c3ccccc3)[C@@H](c3ccccc3)N2[C@@H](c2ccc(O)cc2)[C@]12C(=O)Nc1ccc(C#CC3=CCCCC3)cc12 | 0.875 (inactive) | -0.0283 | -0.88 | -1.08 (inactive) | -0.165 (inactive) | -0.348 (inactive)
17 | Cc1cccc([C@H]2C[C@H]3C(I)=C[C@@H]2C(=O)[C@]32CO2)c1 | 0.162 (inactive) | -0.452 | 1.22 | -1.53 (inactive) | -0.33 (inactive) | -0.466 (inactive)

Row | Compound | composite z-score [1] | composite z-score (XIP peptide (Xip251-270)) | z-score [2] | z-score [3] | z-score [4] | z-score [5]
18 | CCc1cccc(NC(=O)O[C@H]2[C@H](OC(=O)Nc3ccccc3)[C@H](OC(=O)Nc3ccccc3)[C@@H](OC)O[C@@H]2CO)c1 | 1.54 (inactive) | 0.829 | -1.49 | -5.74 (inactive) | 0.156 (inactive) | 0.628 (inactive)
19 | CC(CO)N1C(=O)[C@@H]2[C@H]3C(=O)OCC=C[C@H]3OC23C=CCN(c2ccc(Cl)cc2)C(=O)[C@@H]13 (some centres undefined) | -0.4 (inactive) | -0.862 | 0.599 | -3 (inactive) | -0.985 (inactive) | -0.995 (inactive)
20 | C=CCN1C(=O)[C@@]2(O[C@@H](CCO)[C@H]([Si](C)(C)c3ccc(OC)cc3)[C@H]2C)c2cc(N3CCOC3=O)ccc21 | 0.341 (inactive) | 0.68 | -2.39 | -5.97 (inactive) | -0.0674 (inactive) | 0.0448 (inactive)
21 | C=C[C@H](C)[C@H](OC(=O)Nc1ccc(OC)cc1)c1ccc(OCCO)cc1 | 0.526 (inactive) | -0.0503 | -1.15 | -4.59 (inactive) | -0.806 (inactive) | -0.261 (inactive)
22 | O=C(O)[C@H]1C[C@H]2C(=O)N[C@@H](Cc3ccccc3)C(=O)N2[C@H]1c1cccc(OCCO)c1 | -0.0627 (inactive) | 0.152 | -0.74 | -1.74 (inactive) | 0.464 (inactive) | 0.48 (inactive)
23 | COc1ccc(C#Cc2ccc3c(c2)[C@]2(C(=O)N3)[C@H](c3ccc(OCCO)cc3)N3[C@H](c4ccccc4)[C@H](c4ccccc4)OC(=O)[C@H]3[C@@H]2C(=O)N2CCc3cc(OC)c(OC)cc3C2)cc1 | 0.119 (inactive) | 0.659 | -1.92 | 2.11 (inactive) | -0.0018 (inactive) | 0.0006 (inactive)
24 | CCCCC=C[C@@H](NC(=O)c1ccccc1)c1ccccc1 | 0.558 (inactive) | 0.496 | -1.47 | 2.61 (inactive) | 0.855 (inactive) | 0.274 (inactive)
25 | CC(C)C(=C=CC[C@H](O)c1cccc(OCCO)c1)CCO | 0.675 (inactive) | 0.0075 | 0.585 | -1.92 (inactive) | 0.0348 (inactive) | 0.549 (inactive)
26 | COc1ccc([Si](C)(C)[C@H]2[C@H](CCO)O[C@@]3(C(=O)N(Cc4ccccc4)c4ccc(N5CCOC5=O)cc43)[C@@H]2C)cc1 | 0.16 (inactive) | 0.52 | -1.75 | -3.27 (inactive) | -0.796 (inactive) | -0.721 (inactive)
27 | CN1C(=O)[C@@]2(Cc3ccccc3)N=C(c3ccc(OCCCO)cc3)O[C@H]2c2ccccc21 | 1.11 (inactive) | 0.687 | -2.26 | -4.01 (inactive) | -0.632 (inactive) | -0.864 (inactive)
28 | CC(C)N1CC=CC23O[C@@H]4/C=C\CCCOC(=O)C4[C@H]2C(=O)N(CCCCCCO)[C@@H]3C1=O (some centres undefined) | 1.15 (inactive) | -0.853 | -0.064 | -5.14 (inactive) | -0.765 (inactive) | -0.0806 (inactive)
29 | CC(C)=CCCC(C)=CC(O)C1C=CC2C(=O)N(c3ccccc3)C(=O)C2N1Nc1ccccc1F (centres undefined) | 0.0917 (inactive) | 0.546 | 0.203 | -3.38 (inactive) | 0.0156 (inactive) | 0.0908 (inactive)
30 | C=C(C)C1CCC(C(O)C2C=CC3C(=O)N(C)C(=O)C3N2Nc2cc(OC)c(OC)c(OC)c2)CC1 (centres undefined) | 0.287 (inactive) | 0.596 | -0.593 | -5.2 (inactive) | -0.113 (inactive) | -0.431 (inactive)
31 | COCCOC(=O)N1C(=O)[C@@]2(c3cc(C#CCNC(N)=O)ccc31)[C@H](c1ccc(O)cc1)N1[C@H](c3ccccc3)[C@H](c3ccccc3)OC(=O)[C@H]1[C@@H]2C(N)=O | -0.256 (inactive) | 0.124 | 0.228 | -0.531 (inactive) | -0.0933 (inactive) | -0.0072 (inactive)
32 | CC(=O)NCCCC[C@@H]1NC(=O)[C@@H]2C[C@H](C(=O)NCCCCCCN)[C@H](c3cccc(OCCO)c3)N2C1=O | 1.15 (inactive) | 0.635 | 1.42 | -3.35 (inactive) | 0.391 (inactive) | 0.388 (inactive)
33 | CC=CC(O)C1C=CC2C(=O)NC(=O)C2N1Nc1ccccn1 (centres undefined) | 2.39 (inactive) | 0.684 | -0.0521 | -1.1 (inactive) | 0.517 (inactive) | 0.359 (inactive)
34 | Cc1ccc([C@H]2C(C(=O)O)=C[C@@H](C(C)(C)C)N2S(=O)(=O)c2ccc(C)cc2)cc1 | 0.629 (inactive) | 0.854 | 1.64 | -4.73 (inactive) | 0.695 (inactive) | 0.255 (inactive)
